Measured values from the OligoGym collection.

Biological target: PAFAH1B2
Experiment: pooled miR-30 sensor sort-seq; sequence = guide strand
Settings: shRNA
Also: reference of the scale not given here.

Row | Sequence | sensor-assay potency score (higher = more potent)
1 | TTCTGCTGTATTTTCGTGGTTA | 0.637
2 | ATTTAAACAACAATCTTCCTTG | 0.529
3 | TTTCGTGGTTATTTGTTCCTAC | 0.14
4 | ATGAATTTAAACAACAATCTTC | -0.0238
5 | TTCTTCTGCTGTATTTTCGTGG | -0.326
6 | TTACAGTCCAAAACAAATCTGT | 0.236
7 | TTGCTGCATTAACTGCACCATG | -1.37
8 | TGTGCTGAGACATCCATCGGTC | -0.024
9 | TAATATTCTCCAGTTCTCCATT | -1.1

Biological target: PAG1
Experiment: as above
Settings: shRNA

Row | Sequence | sensor-assay potency score (higher = more potent)
10 | TTCTTGTGTAGTTATCTGCCTA | -0.676
11 | TTTTTTGTTTCTGTCCACCGAG | -0.11
12 | TAATATTTGAAAACTCTTGGGG | 0.247
13 | TTGTTTTTGATAACTACCTTTC | -0.868
14 | TTAAACTGTAGCATTAGCTCAA | 0.54
15 | TTTTTGTTTCTGTCCACCGAGG | -1.07
16 | TTTTCTTTTCTATATAGCGTTT | -1.01
17 | TAAACTGTAGCATTAGCTCAAG | -0.488
18 | TAAATTTCACATAACCTGCTAT | 0.485
19 | TTGCAAAATAATGACAACCAAC | -1.68
20 | TACATAATAGAACATATCCTAA | -0.651
21 | TTACTGATGAGTACATAGCTGA | -0.0368
